PubChem BioAssay AID1159580 (chemical genetic matrix, 2015)
About 2,000 (36%) of roughly 5,500 compounds were called active. Another 18% or so got no clear call; they are omitted. Cut-off read from the data, not from the text of the source: active = normalized growth mostly below about 0.91 (no sharp cut-off); inconclusive = no clear call, values can overlap the other calls; inactive = mostly above about 0.92. This is one part of the list.

Test: chemical genetic growth profiling, strain panel (AID 1159580);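 note: tested at 20 µM; growth read once vehicle control cultures reached saturation at 30 °C; 1 = growth at the plate median or of vehicle wells; lower values mean less growth of the strain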
Conditions: growth OD

Measured: normalized growth

NC1(C(=O)O)CCCC1
inactive: S. cerevisiae deletion strains, locus YJR075W, strain HOC1, active compounds read low 0.997 | S. cerevisiae deletion strains, locus YKL009W, strain mrt4, active compounds read low 0.993 | S. cerevisiae deletion strains, locus YKL068W, active compounds read low 1 | S. cerevisiae deletion strains, locus YKL085W, strain MDH1 (second series), active compounds read low 0.996 | S. cerevisiae deletion strains, locus YKL085W, strain MDH1, active compounds read low 0.996 | S. cerevisiae deletion strains, locus YKL160W, strain elf1, active compounds read low 1.02 | S. cerevisiae deletion strains, locus YKL190W, strain CNB1, active compounds read low 1.01 | S. cerevisiae deletion strains, locus YKR001C, strain vps1, active compounds read low 0.998 | S. cerevisiae deletion strains, locus YKR026C, strain gcn3, active compounds read low 1.02 | S. cerevisiae deletion strains, locus YKR091W, strain srl3, active compounds read low 1.01 | S. cerevisiae deletion strains, locus YLL001W, strain dnm1, active compounds read low 1.03 | S. cerevisiae deletion strains, locus YLL026W, active compounds read low 1.01 | S. cerevisiae deletion strains, locus YLL041C, strain sdh2, active compounds read low 1.02 | S. cerevisiae deletion strains, locus YLR027C, strain aat2, active compounds read low 1.02 | S. cerevisiae deletion strains, locus YLR039C, strain RIC1, active compounds read low 0.971 | S. cerevisiae deletion strains, locus YLR058C, strain SHM2, active compounds read low 1.01 | S. cerevisiae deletion strains, locus YLR102C, strain apc9, active compounds read low 1 | S. cerevisiae deletion strains, locus YLR113W, strain HOG1, active compounds read low 1.06 | S. cerevisiae deletion strains, locus YLR221C, strain rsa3, active compounds read low 0.994 | S. cerevisiae deletion strains, locus YLR258W, strain gsy2, active compounds read low 1.02 | S. cerevisiae deletion strains, locus YLR262C, strain YPT6 (second series), active compounds read low 1.04 | S. cerevisiae deletion strains, locus YLR262C, strain YPT6, active compounds read low 1.02 | S. cerevisiae deletion strains, locus YLR268W, strain sec22, active compounds read low 1.01 | S. cerevisiae deletion strains, locus YLR320W, strain mms22, active compounds read low 1.03 | S. cerevisiae deletion strains, locus YLR330W, strain CHS5, active compounds read low 1 | S. cerevisiae deletion strains, locus YLR342W, strain FKS1 (second series), active compounds read low 1 | S. cerevisiae deletion strains, locus YLR342W, strain FKS1, active compounds read low 1.02 | S. cerevisiae deletion strains, locus YLR357W, strain rsc2, active compounds read low 1.02 | S. cerevisiae deletion strains, locus YLR370C, strain arc18, active compounds read low 1.02 | S. cerevisiae deletion strains, locus YLR371W, strain rom2, active compounds read low 1 | S. cerevisiae deletion strains, locus YLR384C, strain iki3, active compounds read low 1.02 | S. cerevisiae deletion strains, locus YLR418C, strain cdc73, active compounds read low 0.992 | S. cerevisiae deletion strains, locus YML016C, strain PPZ1, active compounds read low 1 | S. cerevisiae deletion strains, locus YML032C, strain rad52, active compounds read low 0.995 | S. cerevisiae deletion strains, locus YML120C, strain ndi1, active compounds read low 1.03 | S. cerevisiae deletion strains, locus YML124C, strain tub3, active compounds read low 0.998 | S. cerevisiae deletion strains, locus YMR058W, strain fet3, active compounds read low 1.02 | S. cerevisiae deletion strains, locus YMR078C, strain ctf18, active compounds read low 0.998 | S. cerevisiae deletion strains, locus YMR125W, strain sto1, active compounds read low 1.05 | S. cerevisiae deletion strains, locus YMR129W, active compounds read low 1.02 | S. cerevisiae deletion strains, locus YMR205C, strain PFK2, active compounds read low 1.03 | S. cerevisiae deletion strains, locus YMR223W, strain ubp8, active compounds read low 1.01 | S. cerevisiae deletion strains, locus YMR231W, strain pep5, active compounds read low 1.02 | S. cerevisiae deletion strains, locus YMR307W, strain GAS1, active compounds read low 1.01 | S. cerevisiae deletion strains, locus YNL067W, strain RPL9B, active compounds read low 1 | S. cerevisiae deletion strains, locus YNL071W, strain lat1, active compounds read low 1.02 | S. cerevisiae deletion strains, locus YNL128W, strain TEP1, active compounds read low 1.02 | S. cerevisiae deletion strains, locus YNL183C, strain NPR1, active compounds read low 0.946 | S. cerevisiae deletion strains, locus YNL209W, strain ssb2, active compounds read low 1.01 | S. cerevisiae deletion strains, locus YNL233W, strain BNI4, active compounds read low 0.991 | S. cerevisiae deletion strains, locus YNL248C, strain rpa49, active compounds read low 1 | S. cerevisiae deletion strains, locus YNL250W, strain rad50, active compounds read low 1.02 | S. cerevisiae deletion strains, locus YNL271C, strain bni1, active compounds read low 0.998 | S. cerevisiae deletion strains, locus YNL298W, strain CLA4, active compounds read low 1.01 | S. cerevisiae deletion strains, locus YNL307C, strain MCK1, active compounds read low 0.996 | S. cerevisiae deletion strains, locus YNL322C, strain KRE1 (second series), active compounds read low 1.01 | S. cerevisiae deletion strains, locus YNL322C, strain KRE1, active compounds read low 1.01 | S. cerevisiae deletion strains, locus YNR049C, strain mso1, active compounds read low 1.01 | S. cerevisiae deletion strains, locus YNR052C, strain pop2, active compounds read low 1.01 | S. cerevisiae deletion strains, locus YOL006C, strain TOP1, active compounds read low 0.987 | S. cerevisiae deletion strains, locus YOL012C, strain htz1 0.665 | S. cerevisiae deletion strains, locus YOL147C, strain pex11, active compounds read low 0.993 | S. cerevisiae deletion strains, locus YOR001W, strain rrp6, active compounds read low 1.03 | S. cerevisiae deletion strains, locus YOR061W, strain CKA2, active compounds read low 1.01 | S. cerevisiae deletion strains, locus YOR069W, strain VPS5, active compounds read low 1.01 | S. cerevisiae deletion strains, locus YOR070C, strain gyp1, active compounds read low 1.02 | S. cerevisiae deletion strains, locus YOR080W, strain dia2, active compounds read low 1.02 | S. cerevisiae deletion strains, locus YOR083W, strain WHI5, active compounds read low 1.03 | S. cerevisiae deletion strains, locus YOR106W, strain vam3, active compounds read low 1.02 | S. cerevisiae deletion strains, locus YOR136W, strain idh2, active compounds read low 0.998 | S. cerevisiae deletion strains, locus YOR144C, strain elg1, active compounds read low 0.997 | S. cerevisiae deletion strains, locus YOR184W, strain ser1, active compounds read low 0.996 | S. cerevisiae deletion strains, locus YOR231W, strain MKK1, active compounds read low 1.04 | S. cerevisiae deletion strains, locus YOR265W, strain rbl2, active compounds read low 1.01 | S. cerevisiae deletion strains, locus YOR270C, strain vph1, active compounds read low 1.07 | S. cerevisiae deletion strains, locus YOR290C, strain snf2, active compounds read low 1.02 | S. cerevisiae deletion strains, locus YOR316C, strain cot1, active compounds read low 1 | S. cerevisiae deletion strains, locus YPL051W, strain arl3, active compounds read low 1.03 | S. cerevisiae deletion strains, locus YPL055C, strain LGE1, active compounds read low 1.03 | S. cerevisiae deletion strains, locus YPL078C, strain atp4, active compounds read low 1.04 | S. cerevisiae deletion strains, locus YPL106C, strain sse1, active compounds read low 1.02 | S. cerevisiae deletion strains, locus YPL240C, strain hsp82, active compounds read low 1.01 | S. cerevisiae deletion strains, locus YPL256C, strain CLN2, active compounds read low 1.04 | S. cerevisiae deletion strains, locus YPR119W, strain clb2, active compounds read low 0.998 | S. cerevisiae deletion strains, locus YPR141C, strain kar3, active compounds read low 0.991 | S. cerevisiae deletion strains, locus YPR163C, strain tif3, active compounds read low 1 | S. cerevisiae deletion strains, locus YPR167C, strain met16, active compounds read low 0.992 | S. cerevisiae deletion strains, strain wtn01, active compounds read low 0.994 | S. cerevisiae strains, strain wild type, active compounds read low 1.01
